From ChEMBL document CHEMBL1961873, “Compounds: GSK PKIS; Assays: Nanosyn kinase panel” (2012) come the findings set out here.

SMILES strings stand for the structures.

Experiment [1] concerns the target Fibroblast growth factor receptor 4 (Homo sapiens) (UniProt P22455). Particulars: at 1 µM.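 Also: reported figure is the averaged percent inhibition of FGFR4, from the GSK PKIS kinase screening panel.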
Experiment [2] deals with Tyrosine-protein kinase Fgr (Homo sapiens) (UniProt P09769). The following applies: at 0.1 µM.
Experiment [3] has the same target. The following applies: at 1 µM.
Experiment [4] concerns the target Vascular endothelial growth factor receptor 1 (Homo sapiens) (UniProt P17948). Particulars: at 0.1 µM.
The target is the same in experiment [5]. The following applies: at 1 µM.
The target in experiment [6] is Receptor-type tyrosine-protein kinase FLT3 (Homo sapiens) (UniProt P36888). The following applies: at 0.1 µM.
The target is the same in experiment [7]. The following applies: at 1 µM.
Experiment [8] has as its system T1, Receptor-type tyrosine-protein kinase FLT3 (Homo sapiens), P36888 [D835Y].
T1 sequence (whole entry): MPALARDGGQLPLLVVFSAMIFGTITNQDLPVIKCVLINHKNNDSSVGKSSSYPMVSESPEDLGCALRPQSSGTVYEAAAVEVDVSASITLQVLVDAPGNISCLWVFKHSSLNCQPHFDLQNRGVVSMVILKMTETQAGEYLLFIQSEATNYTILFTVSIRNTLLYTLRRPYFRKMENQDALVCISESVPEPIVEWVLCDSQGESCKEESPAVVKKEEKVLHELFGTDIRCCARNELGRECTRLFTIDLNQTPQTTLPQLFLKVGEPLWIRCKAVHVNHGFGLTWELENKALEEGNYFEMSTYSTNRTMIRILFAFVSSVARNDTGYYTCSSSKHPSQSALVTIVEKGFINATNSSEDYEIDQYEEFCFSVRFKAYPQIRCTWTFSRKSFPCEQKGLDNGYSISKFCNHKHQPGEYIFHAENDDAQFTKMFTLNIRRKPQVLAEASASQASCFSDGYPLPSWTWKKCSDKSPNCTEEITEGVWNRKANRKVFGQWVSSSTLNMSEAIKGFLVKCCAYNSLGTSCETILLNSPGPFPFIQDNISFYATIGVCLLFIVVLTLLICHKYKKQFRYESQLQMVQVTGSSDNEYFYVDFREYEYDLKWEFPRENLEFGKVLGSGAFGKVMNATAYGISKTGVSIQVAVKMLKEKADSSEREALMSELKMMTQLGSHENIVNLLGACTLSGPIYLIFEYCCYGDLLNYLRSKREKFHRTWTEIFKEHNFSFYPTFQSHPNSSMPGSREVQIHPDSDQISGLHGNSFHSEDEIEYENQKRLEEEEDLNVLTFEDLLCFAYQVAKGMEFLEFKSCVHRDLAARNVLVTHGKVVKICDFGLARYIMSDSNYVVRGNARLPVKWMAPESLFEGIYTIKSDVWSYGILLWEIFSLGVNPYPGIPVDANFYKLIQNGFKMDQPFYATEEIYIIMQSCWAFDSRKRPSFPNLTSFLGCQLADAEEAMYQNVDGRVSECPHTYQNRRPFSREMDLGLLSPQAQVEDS
The following applies: at 0.1 µM.

The target in experiment [9] is Non-receptor tyrosine-protein kinase TYK2 (Homo sapiens) (UniProt P29597). Particulars: at 1 µM.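 Also: values are mean percent inhibition of TYK2 kinase.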
Experiment [10] deals with T2, Tyrosine-protein kinase receptor TYRO3 (Homo sapiens) (UniProt Q06418).
T2 sequence (whole entry): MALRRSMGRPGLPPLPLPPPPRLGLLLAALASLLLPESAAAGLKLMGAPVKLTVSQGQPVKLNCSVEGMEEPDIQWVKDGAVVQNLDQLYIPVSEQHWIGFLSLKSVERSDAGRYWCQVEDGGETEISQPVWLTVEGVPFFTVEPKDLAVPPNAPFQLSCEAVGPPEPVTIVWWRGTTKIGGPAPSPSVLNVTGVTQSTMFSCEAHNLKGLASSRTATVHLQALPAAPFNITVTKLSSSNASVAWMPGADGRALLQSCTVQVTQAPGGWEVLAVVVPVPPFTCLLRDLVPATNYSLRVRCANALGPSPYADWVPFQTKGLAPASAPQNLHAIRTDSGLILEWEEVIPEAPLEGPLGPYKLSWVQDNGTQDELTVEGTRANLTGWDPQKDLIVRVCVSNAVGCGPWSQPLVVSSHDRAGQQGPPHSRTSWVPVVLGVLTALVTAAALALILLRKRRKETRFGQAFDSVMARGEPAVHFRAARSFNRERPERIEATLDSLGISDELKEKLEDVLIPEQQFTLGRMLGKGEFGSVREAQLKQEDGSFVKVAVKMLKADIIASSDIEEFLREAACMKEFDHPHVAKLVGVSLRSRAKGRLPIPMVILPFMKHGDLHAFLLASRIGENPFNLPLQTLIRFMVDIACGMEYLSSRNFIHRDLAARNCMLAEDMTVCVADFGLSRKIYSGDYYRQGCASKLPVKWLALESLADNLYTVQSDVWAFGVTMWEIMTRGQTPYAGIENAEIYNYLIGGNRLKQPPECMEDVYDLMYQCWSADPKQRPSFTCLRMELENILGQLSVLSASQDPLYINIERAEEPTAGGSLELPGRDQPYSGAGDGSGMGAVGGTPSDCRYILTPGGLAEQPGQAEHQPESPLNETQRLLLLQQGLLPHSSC
Particulars: at 0.1 µM.

Chain of Vascular endothelial growth factor receptor 1 (Homo sapiens) (P17948 whole entry): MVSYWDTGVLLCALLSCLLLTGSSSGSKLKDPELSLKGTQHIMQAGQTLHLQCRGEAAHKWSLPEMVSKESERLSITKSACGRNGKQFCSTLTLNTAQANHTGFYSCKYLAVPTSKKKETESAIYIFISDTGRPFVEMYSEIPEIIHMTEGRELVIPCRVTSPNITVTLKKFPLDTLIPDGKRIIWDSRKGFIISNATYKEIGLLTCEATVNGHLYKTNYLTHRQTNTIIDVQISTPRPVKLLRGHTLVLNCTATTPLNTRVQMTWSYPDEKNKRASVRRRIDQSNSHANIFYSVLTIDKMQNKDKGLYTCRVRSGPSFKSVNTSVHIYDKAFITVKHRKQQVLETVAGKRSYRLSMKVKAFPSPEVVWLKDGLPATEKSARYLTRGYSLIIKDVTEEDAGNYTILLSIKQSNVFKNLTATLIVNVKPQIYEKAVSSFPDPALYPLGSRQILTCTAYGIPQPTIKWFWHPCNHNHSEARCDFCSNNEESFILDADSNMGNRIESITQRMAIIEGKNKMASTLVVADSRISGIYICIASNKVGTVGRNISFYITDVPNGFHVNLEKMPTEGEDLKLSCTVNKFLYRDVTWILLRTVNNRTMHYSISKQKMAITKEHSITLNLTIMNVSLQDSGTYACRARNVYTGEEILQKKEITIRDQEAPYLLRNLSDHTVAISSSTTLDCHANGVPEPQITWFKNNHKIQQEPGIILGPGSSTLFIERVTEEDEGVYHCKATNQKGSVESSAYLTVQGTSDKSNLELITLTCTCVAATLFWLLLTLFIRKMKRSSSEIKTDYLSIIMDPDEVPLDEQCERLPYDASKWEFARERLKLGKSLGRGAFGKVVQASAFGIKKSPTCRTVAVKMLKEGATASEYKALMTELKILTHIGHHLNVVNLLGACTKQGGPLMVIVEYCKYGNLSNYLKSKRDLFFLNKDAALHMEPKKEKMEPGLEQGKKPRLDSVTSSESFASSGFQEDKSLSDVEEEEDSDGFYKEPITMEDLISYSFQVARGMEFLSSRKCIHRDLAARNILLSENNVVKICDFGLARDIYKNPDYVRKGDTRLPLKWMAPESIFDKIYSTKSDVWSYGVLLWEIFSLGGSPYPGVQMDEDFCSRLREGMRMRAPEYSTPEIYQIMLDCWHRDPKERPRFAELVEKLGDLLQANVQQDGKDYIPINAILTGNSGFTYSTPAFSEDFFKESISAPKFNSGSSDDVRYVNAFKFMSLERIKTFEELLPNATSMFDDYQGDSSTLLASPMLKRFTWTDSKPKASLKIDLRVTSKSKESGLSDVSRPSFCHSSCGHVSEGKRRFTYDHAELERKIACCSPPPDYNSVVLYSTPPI
Chain of Non-receptor tyrosine-protein kinase TYK2 (Homo sapiens) (P29597 whole entry): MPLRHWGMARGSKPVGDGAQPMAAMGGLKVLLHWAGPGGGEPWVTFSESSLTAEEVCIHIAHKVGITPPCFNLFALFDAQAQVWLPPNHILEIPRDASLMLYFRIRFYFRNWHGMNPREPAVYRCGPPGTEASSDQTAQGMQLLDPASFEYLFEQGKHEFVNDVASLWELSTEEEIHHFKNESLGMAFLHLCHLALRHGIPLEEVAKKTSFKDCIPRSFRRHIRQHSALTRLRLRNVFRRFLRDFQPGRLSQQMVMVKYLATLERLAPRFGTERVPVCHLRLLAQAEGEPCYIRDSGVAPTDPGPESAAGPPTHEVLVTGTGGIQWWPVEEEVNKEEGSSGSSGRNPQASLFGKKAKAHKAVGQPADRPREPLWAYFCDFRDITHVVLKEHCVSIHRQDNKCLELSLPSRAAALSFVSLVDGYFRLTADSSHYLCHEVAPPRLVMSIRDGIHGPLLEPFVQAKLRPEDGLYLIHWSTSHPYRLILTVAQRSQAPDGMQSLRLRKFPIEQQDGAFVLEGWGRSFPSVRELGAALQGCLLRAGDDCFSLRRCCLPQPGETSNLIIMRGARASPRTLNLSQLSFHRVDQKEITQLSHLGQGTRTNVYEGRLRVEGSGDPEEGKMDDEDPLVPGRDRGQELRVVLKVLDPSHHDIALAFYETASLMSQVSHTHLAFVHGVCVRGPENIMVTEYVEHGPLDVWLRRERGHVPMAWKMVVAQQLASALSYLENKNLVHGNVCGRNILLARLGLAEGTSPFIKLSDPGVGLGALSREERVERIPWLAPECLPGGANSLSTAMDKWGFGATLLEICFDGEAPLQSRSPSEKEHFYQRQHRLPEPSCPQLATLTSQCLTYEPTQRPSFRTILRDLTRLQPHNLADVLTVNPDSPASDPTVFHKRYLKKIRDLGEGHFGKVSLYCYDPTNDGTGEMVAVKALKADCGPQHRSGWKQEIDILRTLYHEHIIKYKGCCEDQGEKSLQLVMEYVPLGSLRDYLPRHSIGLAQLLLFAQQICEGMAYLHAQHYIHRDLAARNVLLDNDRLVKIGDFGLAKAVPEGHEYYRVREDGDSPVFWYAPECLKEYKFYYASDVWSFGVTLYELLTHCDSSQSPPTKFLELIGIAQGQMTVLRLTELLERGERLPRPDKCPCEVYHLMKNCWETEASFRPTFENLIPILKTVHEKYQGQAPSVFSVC
Chain of Fibroblast growth factor receptor 4 (Homo sapiens) (P22455 22-802 limits assumed): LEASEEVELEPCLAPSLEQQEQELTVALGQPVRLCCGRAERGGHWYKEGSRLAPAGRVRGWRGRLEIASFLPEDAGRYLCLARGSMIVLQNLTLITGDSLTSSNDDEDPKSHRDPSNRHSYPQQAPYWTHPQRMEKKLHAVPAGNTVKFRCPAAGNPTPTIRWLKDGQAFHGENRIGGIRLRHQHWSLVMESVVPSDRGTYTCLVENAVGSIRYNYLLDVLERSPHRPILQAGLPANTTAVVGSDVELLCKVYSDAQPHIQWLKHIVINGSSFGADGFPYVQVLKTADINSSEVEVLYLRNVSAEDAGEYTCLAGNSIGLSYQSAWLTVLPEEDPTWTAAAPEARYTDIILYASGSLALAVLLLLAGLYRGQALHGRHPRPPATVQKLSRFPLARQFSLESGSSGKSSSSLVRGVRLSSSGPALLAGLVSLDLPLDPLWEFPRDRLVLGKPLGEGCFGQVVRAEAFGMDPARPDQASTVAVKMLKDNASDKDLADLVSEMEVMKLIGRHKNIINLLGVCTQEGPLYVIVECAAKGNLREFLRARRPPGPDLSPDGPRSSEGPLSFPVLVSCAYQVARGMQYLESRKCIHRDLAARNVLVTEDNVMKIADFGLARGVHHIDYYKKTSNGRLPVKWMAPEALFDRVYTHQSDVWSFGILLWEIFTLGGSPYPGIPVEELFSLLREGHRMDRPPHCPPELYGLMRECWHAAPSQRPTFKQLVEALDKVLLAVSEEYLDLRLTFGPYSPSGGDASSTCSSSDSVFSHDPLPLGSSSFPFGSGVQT
Chain of Tyrosine-protein kinase Fgr (Homo sapiens) (P09769 2-529 limits assumed): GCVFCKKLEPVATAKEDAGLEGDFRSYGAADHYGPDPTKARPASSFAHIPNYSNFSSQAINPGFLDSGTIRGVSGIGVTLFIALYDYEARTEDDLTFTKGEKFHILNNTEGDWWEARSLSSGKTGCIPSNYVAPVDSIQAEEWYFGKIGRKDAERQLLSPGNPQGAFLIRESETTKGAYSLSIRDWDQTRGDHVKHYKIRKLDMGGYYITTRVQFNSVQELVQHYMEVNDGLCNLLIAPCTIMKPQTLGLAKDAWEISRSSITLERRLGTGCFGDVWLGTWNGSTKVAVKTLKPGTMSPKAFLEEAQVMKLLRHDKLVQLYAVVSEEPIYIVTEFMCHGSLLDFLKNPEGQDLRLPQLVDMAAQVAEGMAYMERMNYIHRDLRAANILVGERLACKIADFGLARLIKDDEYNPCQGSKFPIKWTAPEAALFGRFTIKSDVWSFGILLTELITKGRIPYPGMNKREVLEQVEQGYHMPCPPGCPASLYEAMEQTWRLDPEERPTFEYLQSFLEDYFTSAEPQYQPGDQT

Consider `COc1cc2ncnc(Nc3ccc(C)c(O)c3)c2cc1OC`, for which the inhibition was determined as 4.07% in experiment [1]; 15.3% in experiment [2]; 46.2% in experiment [3]; 74.6% in [4]; 93.2% in experiment [5]; 0.71% in [6]. The inhibition was 3.03% in [7], -2.6% in experiment [8], -3.35% in experiment [9] and 6.68% in [10].

`COc1cc(/C=N/Nc2ncnc3c2cnn3C(C)C)ccc1O`: the inhibition is 1.4% in experiment [1]; 9.02% in experiment [2]; 40.4% in experiment [3]; -0.74% in experiment [4]; 3.88% in experiment [5]; 2.52% in experiment [6]. For the same molecule, the inhibition in experiment [7] was 22.7%; in experiment [8], -2.61%; in [9], 4.77%; in experiment [10], 4.41%.

As for `Cc1ccc2c(-c3ccnc(Nc4cccc(C(F)(F)F)c4)n3)c(-c3ccccc3)nn2n1`, the inhibition in [1] amounted to 0.17%; in [2], 36.8%; in [3], 71%; in [4], 2.37%; in experiment [5] it was 21.2%; in [6], 1.89%. In addition, the inhibition in [7] was 10.2%; in [8], 3.67%; in experiment [9], -1.51%; in experiment [10] it was 2.7%.

On to `Cc1cc(-c2ccccn2)cc(C)c1/C=C/c1cncc(-c2nn[nH]n2)c1`, for which the inhibition in [1] is -0.54%; in experiment [2] it was 2.37%; in experiment [3] it was 18.2%; in [4] it was -0.29%; in experiment [5] it was 1.74%; in experiment [6], 5.83%. Further, the inhibition is 3.4% in experiment [7], -7.99% in experiment [8], -2.42% in experiment [9] and 0.01% in experiment [10].

In the case of `FC(F)(F)c1ccc(-c2nn3ncccc3c2-c2ccnc(Nc3ccc4c(c3)OCCO4)n2)cc1`, the inhibition in experiment [1] is 11.7%; in [2], 25.6%; in experiment [3], 61.1%; in experiment [4], 1.91%; in experiment [5], 4.89%; in experiment [6], 1.7%. Besides, the inhibition in [7] turned out to be 0.28%; in experiment [8] it was 4.42%; in experiment [9] it was 5.73%; in experiment [10] it was 1.27%.

As to `CC(C)c1ccc2c(c1)NC(=O)/C2=N/Nc1ccc(S(N)(=O)=O)cc1`, the inhibition was -0.36% in [1]; 2.93% in [2]; 15.5% in experiment [3]; 1.02% in experiment [4]; 2.87% in experiment [5]; 4.65% in experiment [6]. Moreover, the inhibition was 43.7% in experiment [7], -2.45% in experiment [8], 1.48% in [9] and -0.25% in experiment [10].

For the molecule `[O-][S+]1CCN(Cc2ccc(-c3ccc4ncnc(Nc5ccc(OCc6ccccc6)c(Cl)c5)c4c3)o2)CC1`, the inhibition in experiment [1] is -0.87%; in experiment [2], -0.44%; in experiment [3] it was 8.63%; in experiment [4] it was -0.09%; in experiment [5], 1.05%; in [6], 5.36%. Moreover, the inhibition in [7] is 2.27%; in experiment [8], 0.74%; in experiment [9], -0.57%; in [10], 0.39%.

As to `NS(=O)(=O)c1cccc(-c2cc3ccncc3cc2OCc2ccccc2)c1`, the inhibition was 3.21% in experiment [1]; 1.58% in [2]; 7.39% in experiment [3]; 1.89% in experiment [4]; 3.8% in experiment [5]; 4.34% in experiment [6]. Moreover, the inhibition in experiment [7] was 2.96%; in experiment [8], 1.09%; in [9], -5.35%; in experiment [10] it was 2.68%.

Consider `COC(=O)c1ccc2c(c1)C(=Cc1cc(Br)c(O)c(Br)c1)C(=O)N2`, for which the inhibition stood at 3.36% in experiment [1]; 0.15% in [2]; 9.32% in experiment [3]; 2.43% in [4]; 2.64% in [5]; 5.48% in experiment [6]. Also, the inhibition was 7.6% in experiment [7], -0.04% in experiment [8], 51.5% in experiment [9] and 2.46% in [10].

Regarding `O=S(=O)(CCOCc1ccc(-c2ccc3ncnc(Nc4ccc(OCc5cccc(F)c5)c(Cl)c4)c3c2)o1)c1ccccc1`, the inhibition in experiment [1] is 0.08%; in experiment [2] it was -0.06%; in [3], 2.31%; in experiment [4], -2.31%; in [5] it was 0.57%; in [6] it was 4.16%. Besides, the inhibition in experiment [7] is 2.25%; in [8] it was -3.61%; in experiment [9], -0.44%; in [10] it was -0.84%.

On to `Oc1cccc(-c2nc(-c3ccccc3)[nH]c2-c2ccncc2)c1`, for which the inhibition in [1] turned out to be 1.85%; in experiment [2], 5.71%; in [3], 19.5%; in [4], 10.6%; in [5], 43.8%; in [6], 5.28%. Further, the inhibition in [7] is 19.5%; in [8], 0.36%; in experiment [9], -1.42%; in experiment [10] it was 3.99%.

Take `CCOc1nccc2c1nc(-c1nonc1N)n2CC`: the inhibition in [1] turned out to be 4.2%; in [2] it was 6.66%; in [3], 5.06%; in experiment [4], 2.14%; in experiment [5] it was 2.02%; in experiment [6], 0.14%. The inhibition in [7] was 1.3%; in experiment [8], -2.2%; in [9] it was 1.21%; in [10], 3.25%.

For the molecule `CCS(=O)(=O)c1ccc(OC)c(Nc2nccc(N(C)c3ccc4c(C)n[nH]c4c3)n2)c1`, the inhibition in [1] was 11.3%; in [2], 23.1%; in experiment [3], 61.6%; in experiment [4], 60.8%; in experiment [5], 91.2%; in [6], 6.38%. In addition, the inhibition in [7] is 6.74%; in [8], -7.67%; in [9], -2.86%; in experiment [10], 1.44%.

As to `NC(=O)c1sc(-n2cnc3ccccc32)cc1OCc1ccccc1Br`, the inhibition in experiment [1] was 0.92%; in [2], 1.44%; in experiment [3] it was 6.14%; in experiment [4], -0.01%; in experiment [5], 4.57%; in experiment [6], 2.74%. Moreover, the inhibition was 1% in experiment [7], -6.76% in experiment [8], -4.77% in [9] and 1.17% in [10].

Regarding `CCn1c(-c2nonc2N)nc2ccc(F)cc21`, the inhibition was found to be 2.77% in [1]; 4.5% in experiment [2]; 1.73% in [3]; 3.79% in experiment [4]; 2.76% in [5]; 2.66% in experiment [6]. Also, the inhibition was 2.44% in [7], -1.29% in experiment [8], -4.18% in experiment [9] and 3.03% in experiment [10].

As for `NS(=O)(=O)c1cccc(Nc2cc(-c3ccc(F)cc3)n[nH]2)c1`, the inhibition worked out at 2.4% in experiment [1]; 6.05% in experiment [2]; 14.4% in [3]; 2.62% in [4]; 15.9% in experiment [5]; 16.3% in experiment [6]. Moreover, the inhibition was 67.1% in experiment [7], -2.62% in experiment [8], -1.33% in [9] and 4.42% in experiment [10].

With `CC(C)c1ccc(Nc2nccc(-c3cnn4ncccc34)n2)cc1`, the inhibition came out at 3.28% in experiment [1]; 3.66% in experiment [2]; 7.87% in experiment [3]; 3.33% in [4]; 10.9% in [5]; 16.1% in experiment [6]. Besides, the inhibition in experiment [7] was 61.1%; in [8] it was 1.27%; in experiment [9], -0.13%; in [10], 2.38%.

For orientation: inhibition means the relative decrease from the control value, in per cent.
